Where “and” joins values, the source holds several entries; their conditions need not be identical. Identical values can stand only once. Records with an inconclusive call do not appear. Entries that show only a call come without a potency. Some compounds were tested as several samples or in several runs, with calls that do not always agree. Calls of active or inactive are those of the source. Unless noted, calls follow the shape of the dose curve; as a rule, active = well fitted curve in the direction sought with a large enough effect in the repeat runs; inconclusive = weak or mixed curves; inactive = no such curve, though single readings can be large; an effect the other way counts as inactive or inconclusive.
How the values were obtained:
[1] = qHTS RealTime-Glo MT Cell Viability Assay in HepG2 cells - 16 hour (AID 1224885); also: nearly all actives have a fitted effect of over 50% in size
Summary of the method: (§1)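 Real-time, nonlytic viability: 600 HepG2 cells/well mixed with NanoLuc enzyme plus prosubstrate; 5 h settle, compound (DMSO) added by pintool; luminescence monitored over 40 h at 37 C.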

[2] = qHTS RealTime-Glo MT Cell Viability Assay in HEK293 cells - 24 hour (AID 1224886); also: nearly all actives have a fitted effect of over 50% in size; also: potency is read from the fitted curve at half-maximal effect
Summary of the method: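 Cells + reagent dispensed (600 cells/well, HEK293) → 5 h at 37 C/5% CO2 → 23 nL compound in DMSO pinned → 40 h at 37 C → luminescence read at 0, 8, 16, 24, 32, 40 h.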

[3] = qHTS RealTime-Glo MT Cell Viability Assay in HEK293 cells - 8 hour (AID 1224887); also: nearly all actives have a fitted effect of over 50% in size; also: potency is read from the fitted curve at half-maximal effect
Summary of the method: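 Luminescence, which tracks viable cell number through reduction of the prosubstrate to a NanoLuc substrate, was read over continuous 37 C culture. Cells (600/well) were premixed with reagent and rested 5 h before 23 nL of compound in DMSO was pinned.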

[4] = A CellTox Green Cytotoxicity Assay to monitor cytotoxicity in HEK293 cells - 16 hour (AID 1224888); also: nearly all actives have a fitted effect of over 35% in size
Summary of the method: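 Fluorescence from a DNA-binding dye excluded by viable cells was measured repeatedly in the same HEK293 wells (600 cells/well) during continuous compound exposure at 37 C. Each assay gives one read point: 0, 8, 16, 24, 32 or 40 h.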

[5] = qHTS RealTime-Glo MT Cell Viability Assay in HepG2 cells - 0 hour (AID 1224889); also: nearly all actives have a fitted effect of over 50% in size; also: potency is read from the fitted curve at half-maximal effect
Summary of the method: as §1

[6] = A CellTox Green Cytotoxicity Assay to monitor cytotoxicity in HepG2 cells - 8 hour (AID 1224890); also: nearly all actives have a fitted effect of over 45% in size
Summary of the method: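 Real-time cytotoxicity: fluorescence of a cell-impermeant cyanine dye binding DNA of dead HepG2 cells, measured repeatedly (0–40 h) during compound exposure at 37 C. Cells seeded 600/well with reagent, dosed after 5 h.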

[7] = qHTS assay to identify small molecule antagonists of the estrogen receptor alpha (ER-alpha) signaling pathway using the BG1 cell line in the presence of 0.1 nM 17-beta-estradiol - cell viability counter screen (AID 1259241); also: nearly all actives have a fitted effect of over 40% in size
Summary of the method: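 VM7Luc4E2 cells (endogenous ER-alpha, 4×ERE-luciferase), hormone-starved 5 days in charcoal-stripped FBS, were treated with compounds plus 0.1 nM 17beta-estradiol for 22 hr at 37C; viability read in same wells as CellTiter-Fluor live-cell protease fluorescence.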

[8] = qHTS assay to identify small molecule antagonists of the androgen receptor (AR) signaling pathway using the MDA cell line in the presence of 0.5 nM R1881 - cell viability counter screen (AID 1259242); also: nearly all actives have a fitted effect of over 45% in size
Summary of the method: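 Live-cell protease activity was measured by CellTiter-Fluor fluorescence after 30 min. Before that, MDA-kb2 MMTV-luciferase cells had 16 hr at 37C without CO2, exposed to test compounds and 0.5 nM R1881 final.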

[9] = target: Estrogen receptor (Homo sapiens) (UniProt P03372); assay: qHTS assay to identify small molecule antagonists of the estrogen receptor alpha (ER-alpha) signaling pathway using the BG1 cell line in the presence of 0.1 nM 17-beta-estradiol (AID 1259244); also: nearly all actives have a fitted effect of over 50% in size
Summary of the method: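 Luciferase luminescence (ONE-Glo, 30 min at room temperature) was read after 22 hr at 37C exposure to compounds plus 17beta-estradiol at 0.1 nM final. Cells were VM7Luc4E2 with endogenous ER-alpha and an ERE-driven luciferase, pre-cultured 5 days in hormone-depleted medium.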

[10] = qHTS assay to identify small molecule HDAC inhibitors (AID 1259364); also: nearly all actives have a fitted effect of over 45% in size; also: potency is read from the fitted curve at half-maximal effect
Summary of the method: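 Luminescence read after 30 min room-temperature HDAC-Glo incubation measures cellular class I/II HDAC activity. Compounds were applied for 2 hr at 37 C to HCT-116 wild-type cells seeded the day before.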

[11] = qHTS assay to identify small molecule HDAC inhibitors - cell viability counter screen (AID 1259365)
Summary of the method: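 Wild-type HCT-116 cells were seeded at 1,500 per well, incubated overnight at 37 C, then exposed to compounds in DMSO for 2hr. Viability was read by CellTiter-Glo luminescence after 30min at room temperature.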

[12] = qHTS assay to identify small molecule agonists of the sonic hedgehog signaling (Shh) pathway - cell viability counter screen (AID 1259366); also: nearly all actives have a fitted effect of over 50% in size; also: potency is read from the fitted curve at half-maximal effect
Summary of the method: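 NIH/3T3-derived 3T3 Gli1-Luc cells (stable Gli1-responsive firefly luciferase reporter) were seeded, rested 4 hr at 37 C/5% CO2, then exposed to compounds in DMSO for 24 hr; viability was read by CellTiter-Fluor fluorescence in the same wells.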

[13] = qHTS assay to identify small molecule antagonists of the sonic hedgehog signaling (Shh) pathway - cell viability counter screen (AID 1259367); also: nearly all actives have a fitted effect of over 55% in size
Summary of the method: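 Tox21 library chemicals were tested on a Gli1-Luc NIH/3T3 clone (2,000 cells/well) stimulated by conditioned medium; viability was quantified as fluorescence from CellTiter-Fluor reagent added at 23 hr.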

[14] = qHTS assay to identify small molecule agonists of the sonic hedgehog signaling (Shh) pathway (AID 1259368; calls by dose curve; also: series mostly up to about 92 µM; nearly all actives have a fitted effect of over 15% in size)
Summary of the method: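 Luminescence was read after 30 min at room temperature with luciferase reagent. Before that, 3T3Gli1-Luc cells (NIH/3T3 clone, stable Gli1-Luc reporter; 2,000/well) were exposed to compounds for 24 hr at 37C, 5% CO2, compounds being added 4 hr post-plating.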

[15] = qHTS assay to identify small molecule antagonists of the sonic hedgehog signaling (Shh) pathway (AID 1259369; calls by dose curve; also: nearly all actives have a fitted effect of over 45% in size; also: potency is read from the fitted curve at half-maximal effect)
Summary of the method: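 Antagonist mode: compound added to 3T3 Gli1-Luc cells followed by conditioned-medium stimulation, 24 h at 37 C, 5% CO2. Inhibition taken as loss of Gli1-driven luciferase luminescence.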

[16] = target: Androgen receptor (Homo sapiens) (UniProt P10275); assay: qHTS assay to identify small molecule antagonists of the androgen receptor (AR) signaling pathway using the MDA cell line in the presence of 0.5 nM R1881 (AID 1259243); also: nearly all actives have a fitted effect of over 50% in size
Summary of the method: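 Luminescent reporter readout (ONE-Glo, 30 min, room temperature) after 16 hr co-treatment of MDA-kb2 cells with test compounds and 0.5 nM R1881 final, at 37C without CO2. The MMTV-driven luciferase responds to both AR and GR.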

[17] = qHTS assay to identify small molecule phospholipidosis (PLD) inducers (AID 1259344; active = well fitted curve in the direction sought with a large enough effect; an effect the other way counts as inactive or inconclusive)
Summary of the method: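 Image-based: LipidTOX Red pit count/intensity per well and per cell; HepG2, 24 h compound at 37 C, PFA fixation, Hoechst counterstain.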

[18] = target: Estrogen receptor beta (Homo sapiens) (UniProt Q92731); assay: qHTS assay to identify small molecule agonists of the estrogen receptor beta (ER-beta) signaling pathway (AID 1259377; active = well fitted activation curve with a large enough effect in the signal ratio in the repeat runs, not every such curve was filed as active; the % refers to the signal ratio)
Summary of the method: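 ER-beta-UAS-bla HEK293T (GripTite) cells carrying a UAS-driven beta-lactamase reporter, in medium with 2% charcoal-stripped FBS, were exposed to compounds for 16 hr at 37C; LiveBLAzer B/G FRET substrate was then added and fluorescence read after 2 hours at room temperature.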

[19] = target: Estrogen receptor beta (Homo sapiens) (UniProt Q92731); assay: qHTS assay to identify small molecule antagonists of the estrogen receptor beta (ER-beta) signaling pathway (AID 1259378; active = well fitted inhibition curve with a large enough effect in the signal ratio in the repeat runs, not every such curve was filed as active; the % refers to the signal ratio)
Summary of the method: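 ER-beta-UAS-bla HEK293T cells in 2% charcoal-stripped FBS medium treated with compound plus 1nM final 17-beta-estradiol for 16 hr at 37C. Beta-lactamase reporter read by FRET substrate fluorescence after 2 hours at room temperature.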

[20] = qHTS assay to identify small molecule agonists of the androgen receptor (AR) signaling pathway in the presence of an antagonist - cell viability counter screen (AID 1259379); also: nearly all actives have a fitted effect of over 25% in size; also: potency is read from the fitted curve at half-maximal effect
Summary of the method: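 Cytotoxicity counter-screen run in the same wells as the nilutamide-challenged (3.0 µM final) AR agonist assay in MDA-kb2 cells. Compounds tested at 15 concentrations for 16 h, 37 °C without CO2; CellTiter-Fluor fluorescence read.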

Sequence of Estrogen receptor (Homo sapiens) (P03372 whole entry, looked up): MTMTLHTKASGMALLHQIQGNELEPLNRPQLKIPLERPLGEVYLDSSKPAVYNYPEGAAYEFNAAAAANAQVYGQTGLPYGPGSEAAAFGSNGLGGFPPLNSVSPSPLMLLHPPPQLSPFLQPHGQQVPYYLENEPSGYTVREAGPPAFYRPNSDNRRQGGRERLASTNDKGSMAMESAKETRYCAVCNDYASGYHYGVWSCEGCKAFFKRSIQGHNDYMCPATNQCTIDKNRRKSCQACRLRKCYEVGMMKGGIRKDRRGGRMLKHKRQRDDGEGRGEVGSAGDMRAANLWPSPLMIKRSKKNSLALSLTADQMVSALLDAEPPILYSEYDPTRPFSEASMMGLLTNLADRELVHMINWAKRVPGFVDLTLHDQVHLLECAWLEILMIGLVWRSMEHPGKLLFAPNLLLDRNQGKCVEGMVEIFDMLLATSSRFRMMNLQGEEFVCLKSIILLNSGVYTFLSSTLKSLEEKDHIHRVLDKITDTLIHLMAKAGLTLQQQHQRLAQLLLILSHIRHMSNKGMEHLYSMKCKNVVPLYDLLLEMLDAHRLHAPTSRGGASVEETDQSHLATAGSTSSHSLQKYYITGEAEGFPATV
Sequence of Androgen receptor (Homo sapiens) (P10275 whole entry, looked up): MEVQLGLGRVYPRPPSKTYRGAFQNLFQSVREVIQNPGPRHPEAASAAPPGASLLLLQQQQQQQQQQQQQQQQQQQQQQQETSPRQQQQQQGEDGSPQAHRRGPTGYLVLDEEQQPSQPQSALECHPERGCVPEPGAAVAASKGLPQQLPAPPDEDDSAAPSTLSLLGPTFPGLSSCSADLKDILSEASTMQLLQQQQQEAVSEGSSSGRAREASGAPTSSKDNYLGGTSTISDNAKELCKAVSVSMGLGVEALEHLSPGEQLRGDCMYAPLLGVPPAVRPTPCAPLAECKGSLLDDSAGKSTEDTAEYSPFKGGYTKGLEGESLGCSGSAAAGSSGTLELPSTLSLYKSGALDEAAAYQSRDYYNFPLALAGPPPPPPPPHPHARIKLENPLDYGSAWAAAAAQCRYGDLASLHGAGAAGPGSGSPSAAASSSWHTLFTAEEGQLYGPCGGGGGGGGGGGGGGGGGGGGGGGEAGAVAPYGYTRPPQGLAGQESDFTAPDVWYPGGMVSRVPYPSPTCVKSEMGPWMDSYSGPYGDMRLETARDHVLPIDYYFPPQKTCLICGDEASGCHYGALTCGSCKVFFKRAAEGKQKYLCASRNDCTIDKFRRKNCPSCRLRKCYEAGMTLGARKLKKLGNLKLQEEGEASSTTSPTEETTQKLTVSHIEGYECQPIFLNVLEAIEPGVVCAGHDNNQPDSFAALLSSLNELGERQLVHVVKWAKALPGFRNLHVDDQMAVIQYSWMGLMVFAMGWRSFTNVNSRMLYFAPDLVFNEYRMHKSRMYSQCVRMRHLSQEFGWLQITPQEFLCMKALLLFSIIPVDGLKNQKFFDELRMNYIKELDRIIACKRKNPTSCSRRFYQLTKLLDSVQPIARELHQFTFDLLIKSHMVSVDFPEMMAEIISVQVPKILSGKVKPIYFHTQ
Sequence of Estrogen receptor beta (Homo sapiens) (Q92731 whole entry, looked up): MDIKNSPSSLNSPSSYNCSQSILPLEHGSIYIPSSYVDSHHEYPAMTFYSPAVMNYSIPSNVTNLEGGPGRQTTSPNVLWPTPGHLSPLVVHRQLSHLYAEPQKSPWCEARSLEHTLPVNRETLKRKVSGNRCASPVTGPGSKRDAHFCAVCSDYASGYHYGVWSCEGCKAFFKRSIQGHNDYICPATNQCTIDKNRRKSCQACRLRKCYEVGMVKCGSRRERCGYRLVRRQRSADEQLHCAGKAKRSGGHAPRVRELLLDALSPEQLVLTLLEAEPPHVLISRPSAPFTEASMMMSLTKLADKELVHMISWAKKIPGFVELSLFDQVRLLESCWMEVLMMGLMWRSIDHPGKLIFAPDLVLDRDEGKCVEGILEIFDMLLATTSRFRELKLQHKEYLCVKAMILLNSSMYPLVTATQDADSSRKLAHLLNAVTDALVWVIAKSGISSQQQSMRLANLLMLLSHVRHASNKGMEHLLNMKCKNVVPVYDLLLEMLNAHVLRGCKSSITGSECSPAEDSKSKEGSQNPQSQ

SMILES | outcome [1] | Potency [2] | Potency [3] | outcome [4] | Potency [5] | Potency [6] | Potency [7] | outcome [8] | Potency [9] | Potency [10] | outcome [11] | Potency [12] | Potency [13] | outcome [14] | Potency [15] | Potency [16] | outcome [17] | Potency [18] | Potency [19] | Potency [20]
C/C=C1/CC2C=CC1C2 (stereo not drawn) | inactive | inactive | inactive | inactive | inactive | inactive | inactive | inactive | inactive | inactive | inactive | inactive | inactive | inactive | inactive | – | – | – | – | –
C=C(C)C(=O)OCCOCCOCCOC(=O)C(=C)C | inactive | inactive | inactive | inactive | inactive | inactive | inactive | inactive | – | inactive | inactive | inactive | inactive | inactive | – | – | – | – | – | –
OCCOCCOCCO | inactive | inactive | inactive | inactive | inactive | inactive | inactive | inactive | inactive | inactive | inactive | – | inactive | inactive | inactive | inactive | inactive | inactive | inactive | –
CCCCCOC(C)=O | inactive | inactive | inactive | inactive | inactive | inactive | inactive | inactive | inactive | inactive | inactive | inactive | inactive | inactive | inactive and 27.3 µM (active) | – | – | – | – | inactive
Oc1cccc2ccccc12 | inactive | inactive | inactive | inactive | inactive | inactive | inactive | inactive | – | inactive | inactive | inactive | inactive | inactive | 6.28 µM (active) and 15.4 µM (active) | – | – | inactive | – | –
C[C@H]1C[C@@H]2[C@H]([C@@H](O)C[C@@]3(C)[C@H]2CC[C@]3(O)C(=O)CO)[C@@]2(C)C=CC(=O)C=C12 | inactive | inactive | inactive | inactive | 871 nM (active) and 1.9 µM (active) | inactive | inactive | inactive | – | inactive | inactive | inactive | inactive | inactive | inactive | inactive | inactive | – | – | –
O=[N+]([O-])c1ccc(/C=C/c2ccc([N+](=O)[O-])cc2S(=O)(=O)O)c(S(=O)(=O)O)c1 | inactive | inactive | inactive | inactive | inactive | inactive | inactive | inactive | inactive | inactive | inactive | inactive | inactive | inactive | inactive | – | – | inactive | inactive | inactive
CC1CCC2CC1C2(C)C (stereo not drawn) | inactive | inactive | inactive | inactive | inactive | inactive | inactive | inactive | – | inactive | inactive | inactive | inactive | inactive | inactive | – | – | inactive | inactive | –
COc1ccc(Nc2ccccc2)c(C)c1 | inactive | inactive | inactive | inactive | inactive | inactive | inactive | inactive | inactive | inactive | inactive | inactive | inactive | inactive | inactive | – | – | – | – | inactive
COCCCOc1ccnc(CS(=O)c2nc3ccccc3[nH]2)c1C (stereo not drawn) | inactive | 10.9 µM (active) and inactive | 19.4 µM (active) and inactive | inactive | inactive | inactive | inactive | inactive | – | 30.5 µM (active) and inactive | inactive | inactive | inactive | inactive | inactive | – | inactive | inactive | inactive | 48.4 µM (active) and inactive
O=C(O)c1ccccc1C(c1ccc(O)cc1)c1ccc(O)cc1 | inactive | inactive | inactive | inactive | inactive | inactive | inactive | inactive | inactive | inactive | inactive | inactive | inactive | inactive | inactive | inactive | – | inactive | inactive | inactive
CC(c1cc2ccccc2s1)N(O)C(N)=O (stereo not drawn) | inactive | inactive | inactive | inactive | inactive | inactive | inactive | inactive | inactive | inactive | inactive | – | inactive | inactive | inactive | inactive | inactive | inactive | inactive | –
C[C@H]1C[C@H]2[C@@H]3CCC4=CC(=O)C=C[C@]4(C)[C@@]3(F)[C@@H](O)C[C@]2(C)[C@@]1(O)C(=O)CO | inactive | inactive | inactive | inactive | 7.76 µM (active) | inactive | inactive | inactive | – | inactive | inactive | inactive | inactive | inactive | inactive | – | inactive | – | – | inactive
O=C(O)c1cc(O)c(O)c(O)c1 | inactive | inactive | inactive | inactive | inactive | inactive | inactive | inactive | inactive | inactive | inactive | 61.7 µM (active) and inactive | inactive | inactive | 27.6 µM (active) and inactive | – | inactive | – | – | 55 µM (active) and inactive
N[C@@H](Cc1cc(I)c(Oc2cc(I)c(O)c(I)c2)c(I)c1)C(=O)O | inactive | inactive | inactive | inactive | inactive | inactive | inactive | inactive | – | inactive | inactive | inactive | inactive | inactive | inactive | – | inactive | inactive | inactive | inactive
FC(F)(F)c1ccc(Cl)c(Cl)c1 | inactive | inactive | inactive | inactive | inactive | inactive | inactive | inactive | inactive | inactive | inactive | inactive | inactive | inactive | inactive | inactive | – | inactive | inactive | inactive

From PubChem BioAssay (Tox21)
